# According to PubChem BioAssay (NCATS):
# Calls of active or inactive are those of the source. Calls come from the whole dose curve; as a rule, active = well fitted inhibition curve with a large enough effect; inconclusive = small, poorly fitted or top-dose-only effect; inactive = flat fitted curve, though single readings scatter.
# Molecular target: DNA polymerase III PolC-type (Bacillus subtilis (strain 168)) (UniProt P13267)
# Experiment: qHTS Validation Assay for the Inhibitors of DNA Replication in Gram-Positive Bacteria (AID 485295);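 for activity change, negative = inhibition: reconstituted holoenzyme with PolC plus beta clamp SSB and primase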
# Conditions: Gram-positive bacterial DNA replication assay; series mostly up to 57.1 µM; activity change, negative = inhibition: at the top concentration
# Protocol: B Subtilis DNA polymerase III holoenzyme complex was assayed for DNA production by fluorescent detection of the double-stranded DNA product with PicoGreen dye. The holoenzyme complex was reconstituted from the following purified protein components: DNA Polymerase III, beta subunit processivity factor, SSB single-stranded DNA binding protein, and Primase. Single-stranded, circular M13Gori was used as a substrate with dNTPs and NTPs also supplied to the substrate reagent. Compounds from the NCGC collection were incubated with the holoenzyme mixture for […] at room temperature to allow binding to occur, and then the reaction was started by the addition of substrate. After 30 min incubation at room temperature, PicoGreen solution containing EDTA was added to stop the reaction and to visualize the double-stranded DNA produced. Reaction progress was measured in a ViewLux CCD imager in fluorescence intensity mode by using 480 nm excitation and 540 nm emission filter set.
# 1. Thaw screening compounds.
# 2. Label assay plates. Prepare pipette tips, reagent reservoirs, buffers and controls.
# 1. Thaw Enzymes, DNA template, Nucleotides and PicoGreen dye concentrate. Thawed enzymes are stable on ice for ~1
# week. Other thawed components are stable indefinitely.
# 2. Prepare sufficient quantities of Enzyme, Substrate and PicoGreen Quench mixes (according to Table II). For the number of
# compound plates being screened.
# 3. Ensure that the tip wash station reservoirs have clean water and turn on recirculating chiller so that the chilled deck position
# 1. Load 2 uL of EDTA controls (250 mM, Background, 100 % inhibition) and 2 uL of DMSO controls (Negative control, 0%
# inhibition) in the screening plates (flat-bottomed black 384-well polypropylene, Greiner Bio-one).
# 2. Place Enzyme mix reservoir on the chiller position of the liquid handler deck. Make sure that chiller will maintain
# temperature of Enzyme mix at 4degC. Substrate mix and PicoGreen Quench can be stored at room temp.
# 3. Program liquid handling robotics to dispense 18 uL of Enzyme mix into assay plates. Wash tips.
# 4. Aspirate and dispense 2 uL of compound from compound plates, mix and Incubate at room temperature for 10 minutes.
# 5. Aspirate 5 ul of Substrate mix, dispense into assay plates and mix by pipetting. Wash tips.
# 6. Incubate at room temperature (21 +/- 1 deg C) for 20 minutes.
# 7. Quench reactions by addition of 25 uL PicoGreen Quench mix and mix by pipetting (using HTS robotics or bulk reagent
# dispenser such as a Multidrop or uFill). Keep plates in the dark or stacked until ready to read fluorescence.
# 8. Read fluorescence intensity of plates on plate reader using "Fluorescein (Ex 485 nm/ Em 535 nm, 0.1s)" setting.
# Potency is the fitted concentration of half-maximal effect.
# DNA polymerase III PolC-type (Bacillus subtilis (strain 168)), sequence (P13267 whole entry, looked up): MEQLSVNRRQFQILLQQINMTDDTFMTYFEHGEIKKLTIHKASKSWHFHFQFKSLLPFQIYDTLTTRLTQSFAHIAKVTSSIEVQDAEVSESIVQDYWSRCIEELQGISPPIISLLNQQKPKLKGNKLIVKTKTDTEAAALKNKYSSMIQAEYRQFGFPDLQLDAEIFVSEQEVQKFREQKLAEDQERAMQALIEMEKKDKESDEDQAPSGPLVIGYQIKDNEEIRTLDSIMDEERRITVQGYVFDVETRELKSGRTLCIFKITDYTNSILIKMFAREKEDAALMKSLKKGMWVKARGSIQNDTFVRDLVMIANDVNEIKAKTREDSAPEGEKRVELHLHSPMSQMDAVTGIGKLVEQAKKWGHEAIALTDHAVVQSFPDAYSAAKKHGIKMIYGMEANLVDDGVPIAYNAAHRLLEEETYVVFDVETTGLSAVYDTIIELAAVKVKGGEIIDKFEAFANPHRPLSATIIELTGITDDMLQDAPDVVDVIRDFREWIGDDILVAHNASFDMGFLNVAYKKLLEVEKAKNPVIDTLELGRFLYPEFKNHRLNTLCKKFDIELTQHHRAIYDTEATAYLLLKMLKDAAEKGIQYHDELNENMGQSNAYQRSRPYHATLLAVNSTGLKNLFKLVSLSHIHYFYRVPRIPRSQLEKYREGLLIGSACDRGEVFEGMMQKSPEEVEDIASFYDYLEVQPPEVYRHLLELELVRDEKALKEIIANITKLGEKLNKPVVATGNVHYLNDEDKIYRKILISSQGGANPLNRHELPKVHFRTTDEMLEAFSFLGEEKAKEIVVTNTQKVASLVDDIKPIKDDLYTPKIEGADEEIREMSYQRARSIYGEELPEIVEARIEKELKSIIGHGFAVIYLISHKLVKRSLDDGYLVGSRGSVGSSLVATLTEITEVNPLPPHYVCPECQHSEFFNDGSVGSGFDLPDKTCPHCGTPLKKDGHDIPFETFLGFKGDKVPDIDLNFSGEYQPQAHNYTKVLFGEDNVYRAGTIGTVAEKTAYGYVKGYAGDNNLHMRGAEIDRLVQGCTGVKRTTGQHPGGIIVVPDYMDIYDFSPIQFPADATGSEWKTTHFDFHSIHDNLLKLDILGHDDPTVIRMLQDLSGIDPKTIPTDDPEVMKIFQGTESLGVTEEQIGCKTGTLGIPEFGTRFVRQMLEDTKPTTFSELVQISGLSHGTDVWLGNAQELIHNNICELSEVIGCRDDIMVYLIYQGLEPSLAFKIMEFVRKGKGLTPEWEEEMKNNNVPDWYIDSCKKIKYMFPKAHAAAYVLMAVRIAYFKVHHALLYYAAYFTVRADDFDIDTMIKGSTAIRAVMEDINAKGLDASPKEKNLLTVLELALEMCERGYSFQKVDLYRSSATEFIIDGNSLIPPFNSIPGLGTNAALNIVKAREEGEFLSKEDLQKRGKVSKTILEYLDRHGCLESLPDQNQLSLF
SMILES,"activity change, negative = inhibition",Potency
C[N+]1(CCCCC[N+]2(C)CCCC2)CCCC1,-3.02% (inactive),
C[C@]12CC[C@@H]3c4ccc(O)cc4CC[C@H]3[C@@H]1CC[C@@H]2O,-2.99% (inactive),
CC(CCc1ccccc1)NCC(O)c1ccc(O)c(C(N)=O)c1 (centres undefined),8.46% (inactive),
CCCn1c(=O)[nH]c(=O)c2[nH]cnc21,2.96% (inactive),
O=C(O)c1cc2cc(Cc3cccnc3)ccc2o1,4.08% (inactive),
CN1C2CCC1CC(OC(=O)c1c[nH]c3ccccc13)C2 (centres undefined),3.33% (inactive),
CNCCC=C1c2ccccc2CCc2ccccc21,2.21% (inactive),
Nc1cc(Cl)c(NC2=NCCN2)c(Cl)c1,5.91% (inactive),
CC1(C)CCC(NC(=O)[C@@H](N)CCC(=O)O)CC1,6.78% (inactive),
CCCC1O[C@@H]2C[C@H]3[C@@H]4CCC5=CC(=O)C=C[C@]5(C)[C@H]4[C@@H](O)C[C@]3(C)[C@]2(C(=O)CO)O1 (some centres undefined),3.47% (inactive),
N[C@@H](Cc1cnc[nH]1)C(=O)O,2.23% (inactive),
C1CCc2nnnn2CC1,-0.593% (inactive),
Oc1ccc(O)cc1,,5.32 µM (active)
O=C1CCC(c2ccc(-n3ccnc3)cc2)=NN1,-6.44% (inactive),
CC[C@H](C)C(=O)O[C@H]1CCC=C2C=C[C@H](C)[C@H](CC[C@@H]3C[C@@H](O)CC(=O)O3)[C@H]21,2.29% (inactive),
CNCCC(Oc1ccccc1C)c1ccccc1 (centres undefined),1.76% (inactive),
CC(C)C[C@H]1C(=O)N2CCC[C@H]2[C@]2(O)O[C@](NC(=O)[C@@H]3C=C4c5cccc6[nH]c(Br)c(c56)C[C@H]4N(C)C3)(C(C)C)C(=O)N12,-8.6% (inactive),
N[C@H](CO)C(=O)O,5.21% (inactive),
C[C@@H]1C(=O)NC2=Nc3cccc(Cl)c3CN21,-1.22% (inactive),
COc1cc2c(cc1O)CC[C@@H]1[C@@H]2CC[C@]2(C)[C@@H](O)CC[C@@H]12,-0.768% (inactive),
CC(C)COC(=O)OCN1C(=O)CN(CCN2CC(=O)N(COC(=O)OCC(C)C)C(=O)C2)CC1=O,5.2% (inactive),
COC(=O)[C@H]1[C@H]2C[C@H]3c4[nH]c5ccccc5c4CCN3C[C@H]2CC[C@@H]1O,5.91% (inactive),
CCC(NC(C)C)C(O)c1ccc(O)c(O)c1 (centres undefined),0.511% (inactive),
CC(=O)O[C@H]1C[C@@H]2CC[C@@H]3[C@H](CC[C@@]4(C)[C@H]3C[C@H]([N+]3(C)CCCCC3)[C@@H]4OC(C)=O)[C@@]2(C)C[C@@H]1[N+]1(C)CCCCC1,2.87% (inactive),
